Inconclusive results are not listed. Active and inactive are the calls of the source. The call rests on the fitted dose curve; in most records, active means well fitted cell-killing curve with a large enough effect; inconclusive means small, poorly fitted or top-dose-only effect, or effect the other way; inactive means no such curve, though single readings can be large or run the other way.
Test: Quantitative High-Throughput drug screen in 47 multiple myeloma cell lines against the NCATS MIPE library collection: KMS28PE_JCRB cell viability assay (AID 1918983); further: nearly all actives have a fitted effect of over 35% in size
Settings: KMS28PE multiple myeloma viability, CellTiter-Glo ATP, 48 h; series mostly up to 45.8 µM; viability, % of DMSO control: at the top concentration
How it was run: (§1)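 MIPE 4.0 approved/investigational drugs; 500 cells/well; 48 h 37 °C humidified 5% CO2; CTG luminescence readout; DMSO = 100%, media = 0% viability.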
Potency means the concentration at half of the fitted maximal effect.

| SMILES | viability, % of DMSO control | Potency |
| --- | --- | --- |
| CN(CC=CC#CC(C)(C)C)Cc1cccc2ccccc12 | 118% (inactive) |  |
| O=C(C=Cc1ccc(O)cc1)c1ccc(O)cc1O |  | 23.5 µM (active) |
| COc1ccc2c(c1)CC[C@H]1[C@@H]2CC[C@]2(C)[C@@H](NCCCCCCN3C(=O)C=CC3=O)CC[C@H]12 | 128% (inactive) |  |
| COc1ccc(C=CC(=O)Nc2ccccc2C(=O)O)cc1OC | 138% (inactive) |  |
| CNC(=O)[C@H](Cc1ccccc1)NC(=O)[C@H](CC(C)C)[C@H](CSc1cccs1)C(=O)NO |  | 6.62 µM (active) |
| O=C(O)Cc1cccc(OCCCN(Cc2cccc(C(F)(F)F)c2Cl)CC(c2ccccc2)c2ccccc2)c1 |  | 23.5 µM (active) |
| Nc1ccc(-c2ccc3ncc4ccc(=O)n(-c5cccc(C(F)(F)F)c5)c4c3c2)cn1 |  | 0.0166 µM (active) |
| CCC[C@H](N[C@@H](C)C(=O)N1[C@@H]2CCCC[C@H]2C[C@H]1C(=O)O)C(=O)OCC | 118% (inactive) |  |
| CCC[C@@H](NC(=O)[C@@H]1[C@H]2CCC[C@@H]2CN1C(=O)[C@@H](NC(=O)[C@@H](NC(=O)c1cnccn1)C1CCCCC1)C(C)(C)C)C(=O)C(=O)NC1CC1 |  | 16.6 µM (active) |
| FC(F)(F)c1ccc(C=Cc2nc(COc3ccc(CCCCn4ccnn4)cc3)co2)cc1 |  | 0.132 µM (active) |
| CO[C@H]1O[C@@H]2O[C@@]3(C)CC[C@@H]4[C@@H](C)CC[C@@H]([C@H]1C)[C@@]24OO3 |  | 4.18 µM (active) |
| CC(=O)OCC(=O)[C@@]1(O)CC[C@H]2[C@@H]3CCC4=CC(=O)C=C[C@]4(C)[C@@H]3[C@@H](O)C[C@@]21C | 115% (inactive) |  |
| C#C[C@]1(O)CC[C@H]2[C@H]3CCc4cc(OC)ccc4[C@H]3CC[C@@]21C | 127% (inactive) |  |
| NC(=O)c1noc([C@H](CCCC2CCCCC2)CC(=O)NO)n1 | 116% (inactive) |  |
| Oc1ccc(C=Cc2cc(O)cc(O)c2)cc1 | 117% (inactive) |  |

Test: Quantitative High-Throughput drug screen in 47 multiple myeloma cell lines against the NCATS MIPE library collection: L363_DSMZ cell viability assay (AID 1918984); further: nearly all actives have a fitted effect of over 40% in size
Settings: L363 myeloma viability, CellTiter-Glo ATP luminescence, 48 h; viability (% of control): at 45.8 µM (top of the series)
How it was run: as §1

| SMILES | Potency | viability (% of control) |
| --- | --- | --- |
| CC[C@H](CC#N)OC(=O)N[C@@H](C)c1cccc(NC(=O)Nc2ccc(-c3cnco3)c(OC)c2)c1 | 18.7 µM (active) |  |
| CCN1CCC(n2cc(CNc3cc(Cl)c4ncc(C#N)c(Nc5ccc(F)c(Cl)c5)c4c3)nn2)CC1 | 4.69 µM (active) |  |
| O=C1CN2Cc3c(ccc(Cl)c3Cl)N=C2N1 |  | 134% (inactive) |
| Cc1ccc2c(c1)C(=O)[C@]1(O)CCN(c3ccccc3)C1=N2 |  | 74.5% (inactive) |
| COc1cc(N2CCN(C)CC2)ccc1Nc1nc(N)c(C(=O)c2c(Cl)cccc2Cl)s1 | 20.9 µM (active) |  |
| Nc1ncnc2c1ncn2[C@@H]1O[C@H](CO)[C@@H](O)[C@@H]1O | 1.05 µM (active) |  |
| COc1ccc(CCN(C)CCCOc2ccc(S(=O)(=O)c3[nH]c4ccccc4c3C(C)C)cc2)cc1OC |  | 135% (inactive) |
| CN[C@@H]1CN(c2ccc3c(=O)c(C(=O)O)cn(-c4nccs4)c3n2)C[C@@H]1OC |  | 124% [at 23.2 µM] (inactive) |
| O=[N+]([O-])c1ccc(Nc2ccccc2-c2ccccc2)c2nonc12 | 16.6 µM (active) |  |
| Cc1cc(CS(=O)(=O)c2ccccc2)cc(OCc2ccc(CN3CCC[C@H]3CO)cc2)c1 | 8.33 µM (active) |  |
| CO[C@H]1C=CO[C@@]2(C)Oc3c(C)c(O)c4c(O)c(c(C=NN5CCN(C)CC5)c(O)c4c3C2=O)NC(=O)C(C)=CC=C[C@H](C)[C@H](O)[C@@H](C)[C@@H](O)[C@@H](C)[C@H](OC(C)=O)[C@H]1C |  | 98.7% [at 15.3 µM] (inactive) |
| FC(F)(F)c1ccc(C=Cc2nc(COc3ccc(CCCCn4ccnn4)cc3)co2)cc1 | 0.001 µM (active) |  |
| CCOC(=O)c1c(CSc2ccccc2)n(C)c2cc(Br)c(O)c(CN(C)C)c12 | 20.9 µM (active) |  |
| COc1cc([C@H]2Oc3cc([C@H]4Oc5cc(O)cc(O)c5C(=O)[C@H]4O)ccc3O[C@H]2CO)ccc1O |  | 109% (inactive) |
| C[C@@H](N)c1ccc(C(=O)Nc2ccnc3[nH]ccc23)cc1 | 20.9 µM (active) |  |
| C#C[C@]1(O)CC[C@H]2[C@H]3CCc4cc(OC)ccc4[C@H]3CC[C@@]21C |  | 59.9% (inactive) |
| NC(=O)c1noc([C@H](CCCC2CCCCC2)CC(=O)NO)n1 |  | 124% (inactive) |

Test: Quantitative High-Throughput drug screen in 47 multiple myeloma cell lines against the NCATS MIPE library collection: KMS34_JCRB cell viability assay (AID 1918985); further: nearly all actives have a fitted effect of over 40% in size
Settings: KMS34 myeloma viability, CellTiter-Glo ATP luminescence, 48 h; series mostly up to 45.8 µM; viability, percent of control: at the top concentration
How it was run: as §1

| SMILES | Potency | viability, percent of control |
| --- | --- | --- |
| Cc1ccc2c(c1)C(=O)[C@]1(O)CCN(c3ccccc3)C1=N2 | 1.48 µM (active) |  |
| Nc1ncnc2c1ncn2[C@@H]1O[C@H](CO)[C@@H](O)[C@@H]1O | 18.7 µM (active) |  |
| CC(C)(O)CC(=O)NCCn1ccc2ncnc(Nc3ccc(Oc4cccc(C(F)(F)F)c4)c(Cl)c3)c21 | 23.5 µM (active) |  |
| c1cc(OCCN2CCCCC2)cc(-c2n[nH]c3ccc(-c4ncn[nH]4)cc23)c1 | 20.9 µM (active) |  |
| CN[C@@H]1CN(c2ccc3c(=O)c(C(=O)O)cn(-c4nccs4)c3n2)C[C@@H]1OC | 5.12 µM (active) |  |
| O=[N+]([O-])c1ccc(Nc2ccccc2-c2ccccc2)c2nonc12 |  | 74.2% (inactive) |
| CN(CC=CC#CC(C)(C)C)Cc1cccc2ccccc12 |  | 93.2% (inactive) |
| COc1ccc2c(c1)CC[C@H]1[C@@H]2CC[C@]2(C)[C@@H](NCCCCCCN3C(=O)C=CC3=O)CC[C@H]12 |  | 89.7% (inactive) |
| Cc1cc(CS(=O)(=O)c2ccccc2)cc(OCc2ccc(CN3CCC[C@H]3CO)cc2)c1 |  | 81% (inactive) |
| CO[C@H]1C=CO[C@@]2(C)Oc3c(C)c(O)c4c(O)c(c(C=NN5CCN(C)CC5)c(O)c4c3C2=O)NC(=O)C(C)=CC=C[C@H](C)[C@H](O)[C@@H](C)[C@@H](O)[C@@H](C)[C@H](OC(C)=O)[C@H]1C | 2.12 µM (active) |  |
| COc1ccc(C=CC(=O)Nc2ccccc2C(=O)O)cc1OC |  | 99.2% (inactive) |
| Nc1ccc(-c2ccc3ncc4ccc(=O)n(-c5cccc(C(F)(F)F)c5)c4c3c2)cn1 | 0.0066 µM (active) |  |
| CCC[C@H](N[C@@H](C)C(=O)N1[C@@H]2CCCC[C@H]2C[C@H]1C(=O)O)C(=O)OCC |  | 101% (inactive) |
| CCOC(=O)c1c(CSc2ccccc2)n(C)c2cc(Br)c(O)c(CN(C)C)c12 | 11.8 µM (active) |  |
| COc1cc([C@H]2Oc3cc([C@H]4Oc5cc(O)cc(O)c5C(=O)[C@H]4O)ccc3O[C@H]2CO)ccc1O | 20.9 µM (active) |  |
| C[C@@H](N)c1ccc(C(=O)Nc2ccnc3[nH]ccc23)cc1 | 20.9 µM (active) |  |
| CC(=O)OCC(=O)[C@@]1(O)CC[C@H]2[C@@H]3CCC4=CC(=O)C=C[C@]4(C)[C@@H]3[C@@H](O)C[C@@]21C | 0.209 µM (active) |  |
| Oc1ccc(C=Cc2cc(O)cc(O)c2)cc1 | 5.26 µM (active) |  |

Reference: PubChem BioAssay (NCATS)
